From PubChem BioAssay (NCI) come the findings set out here.

About 83,000 compounds went through this panel and 20% of them were active in at least one assay; those are over-represented in the sample as a whole.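 Cells were grown in 96-well plates and exposed to the test compound at a single concentration for 48 hours; results are reported as percent growth, with values below 10 considered active.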 Values without a mark were called inactive. Active and inactive are the calls of the source.

What all share (assay): NCI-60 one-dose screen, 48 h (100 = growth as untreated, 0 = no growth, -100 = all killed)
What all share (details): 10 µM

For test [1], the system named is SK-MEL-2 melanoma.
Test [2] relates to SN12C renal.
Test [3] deals with UO-31 renal.
Test [4] has as its system TK-10 renal.
Test [5] deals with ACHN renal.
Test [6] deals with CAKI-1 renal.
In test [7] the test system is A498 renal.
Test [8] has as its system CCRF-CEM leukemia.
The subject of test [9] is MOLT-4 leukemia.

In the case of `CC(=O)Oc1c(C)c(C)c2c(c1C)CCC(C)(CC(=O)OCCCCCCCCCCC[P+](c1ccccc1)(c1ccccc1)c1ccccc1)O2` (stereo not given), the growth in test [1] was -88.7% (active); in [2] it was -82.3% (active); in test [3], -5.35% (active); in [4] it was -97% (active); in [5], -95.4% (active); in test [6] it was -76.3% (active). Also, the growth was -20.5% (active) in [7], 3.68% (active) in [8] and -23.6% (active) in [9].

Take `Cc1nnc2c3nnc(-c4ccc(Cl)cc4)n3c3ccccc3n12`: the growth in test [1] is 99.9%; in test [2], 97.7%; in test [3] it was 72.4%; in test [4] it was 92%; in test [5], 101%; in test [6], 93.2%. Moreover, the growth in [7] is 94.3%; in [8], 90.3%; in [9], 89.9%.

With `Cc1cc(C)c(C(=O)OC(C)CNC2CCCCC2)c(C)c1` (stereo not given), the growth in test [1] is 95%; in test [2] it was 100%; in [3], 68.6%; in [4], 92%; in test [5], 97.8%; in test [6] it was 97%. Besides, the growth was 92.1% in test [7], 89.7% in [8] and 84.7% in test [9].

Regarding `CCCN(CCC)CCCNC(=O)c1cc2c(-c3ccc(OC)c(OC)c3)nn(C)c2s1`, the growth is -31.3% (active) in test [1]; 20.8% in test [2]; 6.68% (active) in test [3]; 55.8% in test [4]; 25% in [5]; 28.5% in test [6]. For the same molecule, the growth in test [7] was -0.28% (active); in test [8] it was -15.9% (active); in test [9], -8.08% (active).

`O=C(Nc1cccc(-c2nc3ccccc3[nH]2)c1)c1cccc(NC(=O)c2ccco2)c1`: the growth in test [1] was 101%; in test [2] it was 79.1%; in [3] it was 73.2%; in test [4], 91.6%; in test [5], 86%; in [6], 77.6%. Moreover, the growth in [7] was 83.6%; in test [8], 68.3%; in test [9], 86.4%.

For `COc1cc(Cl)cc(-c2nn(-c3cccc(NC(=O)Nc4cccc(C(F)(F)F)c4)c3)cc2-c2ccncc2)c1`, the growth was -36.7% (active) in [1]; 13.9% in test [2]; -4.59% (active) in [3]; 23.4% in test [4]; 5.44% (active) in [5]; 16.1% in test [6]. Further, the results for the growth in [7], in [8] and in test [9] were -6.74% (active), 3.34% (active) and -9.16% (active), respectively.

For `COc1cccc(C(=O)NNc2nc(N3CCOCC3)nc(N3CCN(C(c4ccccc4)c4ccccc4)CC3)n2)c1`, the growth is 85.3% in test [1]; 75.3% in test [2]; 39.7% in [3]; 86.7% in test [4]; 76.3% in [5]; 44.7% in test [6]. In addition, the growth was 51.3% in test [7], 85.1% in test [8] and 63.2% in test [9].

In the case of `Cc1ccc(-c2cc(C(=O)Nc3ccc(S(=O)(=O)N4CCCCC4)cc3)[nH]n2)c(O)c1`, the growth in [1] was 80%; in test [2] it was 53.3%; in test [3] it was 56.2%; in test [4], 61.6%; in test [5] it was 66.5%; in test [6], 67.3%. In addition, the values for the growth in test [7], in test [8] and in test [9] were 63.3%, 45.5% and 38.7%, respectively.

With `Cc1cnc(C=O)c2cccc([N+](=O)[O-])c12`, the growth in [1] was 102%; in test [2], 86.8%; in test [3], 43.5%; in test [4], 108%; in test [5], 85.8%; in [6], 86.3%. Further, the results for the growth in test [7], in test [8] and in test [9] were 106%, 11.5% and 61%, respectively.

With `O=NN(CCCl)C(=O)NCc1ccc(-c2ccc(CNC(=O)N(CCCl)N=O)cc2)cc1`, the growth in test [1] was 95.1%; in [2], 97.8%; in test [3], 67.7%; in [4] it was 105%; in test [5], 105%; in test [6] it was 96.6%. In addition, the growth is 102% in test [7], 93.3% in test [8] and 82.3% in test [9].

Take `O=C(Nc1ccc(CN2CCOCC2)cc1)c1ccc(-c2cc(Cl)ccc2Cl)o1`: the growth in test [1] was 55.5%; in test [2], 63.4%; in test [3], 25.4%; in test [4], 49.4%; in test [5], 41.8%; in test [6], 43.5%. Besides, the figures for the growth in test [7], in [8] and in test [9] were 87.1%, 38.6% and 42.9%, respectively.

Regarding `COc1cccc2c1O/C(=C\c1ncc([N+](=O)[O-])n1C)C2=O`, the growth was -51.5% (active) in test [1]; -54.2% (active) in test [2]; -34.7% (active) in [3]; -33.7% (active) in test [4]; 7.42% (active) in test [5]; -26.5% (active) in [6]. Further, the growth in [7] was -33.4% (active); in [8] it was 8.19% (active); in test [9], -1.08% (active).

For the molecule `COc1cc(CSc2nc3ccc(C)cc3c(=O)n2-c2ccccc2)cc(OC)c1OC`, the growth is 14.7% in [1]; 37% in test [2]; 24.1% in [3]; 61.7% in test [4]; 44.7% in test [5]; 27.6% in test [6]. In addition, the results for the growth in test [7], in test [8] and in test [9] were 16%, 15.8% and 21.8%, respectively.

As for `Cc1cc(C)c(/C=C2\C(=O)Nc3ccc(NC(=O)CCCCCCC(=O)NO)cc32)[nH]1`, the growth in [1] was -5.24% (active); in test [2], 44%; in test [3], 66%; in test [4], 10.6%; in [5] it was 58.5%; in test [6] it was 68.7%. In addition, the growth in test [7] is -9.05% (active); in test [8], 23.9%; in [9] it was 13.2%.

As to `NCCNc1ccc2cc(-c3nc4ccccc4[nH]3)c(=O)oc2c1`, the growth in [1] is 106%; in test [2], 92.2%; in test [3] it was 81.7%; in test [4], 128%; in test [5], 95.8%; in test [6], 96.3%. The growth is 94.7% in test [7], 81.9% in test [8] and 88.4% in test [9].

Take `O=C(Nc1ccc(Oc2ccc(Nc3nc4ccccc4s3)cc2)cc1)Nc1ccc(Cl)c(Cl)c1`: the growth in test [1] is 50.7%; in [2], 24.9%; in test [3], 25.8%; in test [4], 54.1%; in test [5] it was 20.3%; in [6] it was 37.6%. Moreover, the growth in test [7] was 33.4%; in test [8], 24.5%; in test [9], 9.65% (active).

For the molecule `O=C(O)CN1C(=O)C=CC1=O`, the growth in test [1] was 98.2%; in [2], 106%; in [3], 91.6%; in test [4], 96.7%; in [5], 104%; in test [6], 102%. Also, the growth was 91.6% in [7], 107% in test [8] and 85.2% in test [9].

Consider `COc1cc(-c2cc(-c3ccc(C)cc3)nc3nc(N)[nH]c(=O)c23)ccc1Oc1ccnc2cc(Cl)ccc12`, for which the growth in [1] was 93%; in test [2], 74.2%; in test [3] it was 56.3%; in test [4] it was 120%; in test [5], 93.4%; in test [6], 83.2%. For the same molecule, the values for the growth in test [7], in test [8] and in test [9] were 73.4%, 40.6% and 49.1%, respectively.

For the molecule `COC(=O)c1c(C)nc(Nc2nc3ccccc3s2)nc1-c1ccc(Cl)cc1Cl`, the growth in [1] was 120%; in [2], 99.8%; in test [3], 81.2%; in test [4], 120%; in test [5], 96.7%; in [6] it was 99.6%. The results for the growth in test [7], in [8] and in test [9] were 100%, 95% and 84.7%, respectively.

`Cc1[nH]nc2c(=S)[nH]c(=O)[nH]c12`: the growth in [1] is 109%; in test [2] it was 105%; in test [3] it was 93.4%; in [4], 108%; in test [5], 104%; in test [6], 101%. Also, the growth in test [7] was 100%; in test [8], 97.8%; in test [9] it was 105%.

With `CCOCC[P+](c1ccccc1)(c1ccccc1)c1ccccc1`, the growth is 51.2% in [1]; 59% in test [2]; 75.9% in test [3]; 57.3% in test [4]; 94.2% in test [5]; 85.5% in test [6]. Also, the growth is 72% in test [7], 34.7% in test [8] and 47.6% in test [9].

For the molecule `COc1ccc(-c2nnc(COc3ccc(NC(=O)Nc4cccc(C(F)(F)F)c4)cc3F)o2)cc1`, the growth in test [1] was 36.8%; in test [2], 48.7%; in test [3], 57.2%; in test [4] it was 75.3%; in [5] it was 27.3%; in test [6], 50.6%. The growth in test [7] is 27.3%; in test [8], 47.7%; in [9], 33.8%.

`CCOC(=O)CSC(=S)SCC(=O)OCC`: the growth in test [1] was 96.7%; in test [2], 106%; in test [3] it was 102%; in [4], 132%; in test [5], 109%; in test [6] it was 103%. Also, the growth in test [7] is 121%; in [8], 85.1%; in [9] it was 96.6%.

With `c1ccc(OCCC[P+](c2ccccc2)(c2ccccc2)c2ccccc2)cc1`, the growth in test [1] was -11.5% (active); in test [2], 10.4%; in test [3], 63.8%; in [4], 18.1%; in test [5], 66%; in test [6], 76.6%. Besides, the growth is 12.1% in [7], 1.67% (active) in test [8] and 0.0403% (active) in test [9].

Regarding `O=C(c1ccc(Cl)cc1)c1no[n+]([O-])c1C(=O)c1ccc(Cl)cc1`, the growth was 92% in [1]; 86.4% in test [2]; -94.9% (active) in [3]; 84.1% in test [4]; 39.7% in test [5]; -68.6% (active) in test [6]. Besides, the growth is 106% in test [7], -51.6% (active) in test [8] and 68.2% in [9].

As to `CCCCCCCCCCCC(c1ccccc1)N(C)C` (stereo not given), the growth is 116% in test [1]; 90.7% in [2]; 68.9% in [3]; 134% in test [4]; 92.5% in test [5]; 93.2% in test [6]. The growth in test [7] was 71.2%; in [8], 69.1%; in test [9] it was 82.1%.

Consider `Nc1ccc(C2=CC(c3ccc(Cl)cc3)N3C=CSC3=N2)cc1` (stereo not given), for which the growth in test [1] was -49.9% (active); in [2], -45.2% (active); in test [3] it was -96% (active); in test [4] it was -30.1% (active); in [5], -100% (active); in [6] it was -19.5% (active). Besides, the growth was -93.5% (active) in [7], -22.1% (active) in test [8] and -11% (active) in test [9].

As for `c1ccc(COCC[P+](c2ccccc2)(c2ccccc2)c2ccccc2)cc1`, the growth is -14.8% (active) in test [1]; 5.38% (active) in [2]; 46.9% in test [3]; 8.09% (active) in [4]; 45.2% in test [5]; 59.9% in test [6]. The growth in test [7] was -2.41% (active); in [8] it was 2.79% (active); in test [9], -10.1% (active).

In the case of `CC(C)OCc1cc(CN2CCN(c3cccc(Cl)c3)CC2)c(O)c2ncccc12`, the growth is -59.1% (active) in test [1]; -4.06% (active) in test [2]; -6.8% (active) in test [3]; 5.04% (active) in test [4]; 10.1% in test [5]; -49.9% (active) in [6]. Further, the growth is -62.7% (active) in [7], -13.4% (active) in [8] and -48.6% (active) in test [9].

On to `Cc1ccc(-c2cc(-c3cccc(Nc4ccnc5cc(Cl)ccc45)c3)nc3nc(N)[nH]c(=O)c23)cc1`, for which the growth in test [1] is 87.6%; in test [2], 96.6%; in test [3], 78.1%; in test [4], 112%; in test [5], 105%; in test [6] it was 94.8%. In addition, the growth in test [7] is 109%; in test [8] it was 56.1%; in test [9], 81.8%.
